# Measured values reported in PMC7862700, “An all-to-all approach to the identification of sequence-specific readers for epigenetic DNA modifications on cytosine”.
# How the values were obtained:
# Experiment in all cases: DAPPL (digital affinity profiling via proximity ligation, sequencing); 10 mM Tris-HCl pH 7.5, 50 mM NaCl, 1 mM DTT, 4% glycerol, room temperature, 30 min; GST-TFs on glutathione beads, 16-mer random dsDNA library, 0.1% formaldehyde crosslink after washing; high values mean tight binding
# ELK3 = target: T1, ELK3 (Homo sapiens, UniProt P41970 1-407); conditions: protein: recombinant; tags: N-terminal GST; dsDNA, one strand shown
# T1 sequence: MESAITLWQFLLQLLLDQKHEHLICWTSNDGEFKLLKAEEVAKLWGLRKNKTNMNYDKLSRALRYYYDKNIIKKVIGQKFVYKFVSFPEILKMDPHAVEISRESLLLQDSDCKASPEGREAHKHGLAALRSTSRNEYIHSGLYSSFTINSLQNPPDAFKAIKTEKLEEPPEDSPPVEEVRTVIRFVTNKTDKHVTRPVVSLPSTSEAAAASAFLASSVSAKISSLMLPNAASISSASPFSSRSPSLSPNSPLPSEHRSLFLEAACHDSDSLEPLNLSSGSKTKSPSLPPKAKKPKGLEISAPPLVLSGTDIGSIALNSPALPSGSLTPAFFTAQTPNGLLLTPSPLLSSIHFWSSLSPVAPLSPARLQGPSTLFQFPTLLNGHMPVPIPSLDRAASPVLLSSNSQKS
# Outline: (§1)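 Sequencing on an Illumina NextSeq500 followed washing, crosslinking with 0.1% formaldehyde, proximity ligation (BsaI/T4 ligase, 1 h, 37 °C) and PCR amplification of pools that had been incubated for 30 min at room temperature with 200 nmole of a random double-stranded 16-mer DNA library in Tris/NaCl/DTT/glycerol buffer. Each pool held DNA-barcoded human transcription factors, expressed in yeast as GST fusions and captured on glutathione beads, plus a tag-only sample. Binding signal is a hexamer's read frequency for a factor divided by its frequency in the tag-only sample.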
# HSF1 = HSF1 (Homo sapiens, UniProt Q00613 1-529); conditions: protein: recombinant; tags: N-terminal GST; chain copies: 3; dsDNA, one strand shown
# Outline: as §1
# ETV7 = target: T2, ETV7 (Homo sapiens, UniProt Q9Y603 1-341); conditions: protein: recombinant; tags: N-terminal GST; dsDNA, one strand shown
# T2 sequence: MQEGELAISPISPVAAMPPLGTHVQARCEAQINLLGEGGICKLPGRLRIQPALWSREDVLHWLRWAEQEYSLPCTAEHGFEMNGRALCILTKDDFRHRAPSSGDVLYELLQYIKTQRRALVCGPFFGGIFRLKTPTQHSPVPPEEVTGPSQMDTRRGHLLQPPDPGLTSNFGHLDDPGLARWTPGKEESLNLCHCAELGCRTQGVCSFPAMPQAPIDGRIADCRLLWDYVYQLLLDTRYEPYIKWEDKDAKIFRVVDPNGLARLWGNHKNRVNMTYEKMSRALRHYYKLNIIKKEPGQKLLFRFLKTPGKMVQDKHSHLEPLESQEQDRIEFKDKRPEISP
# Outline: as §1
# ELF5 = target: T3, ELF5 (Homo sapiens, UniProt Q9UKW6-2 1-255); conditions: protein: recombinant; tags: N-terminal GST; dsDNA, one strand shown
# T3 sequence: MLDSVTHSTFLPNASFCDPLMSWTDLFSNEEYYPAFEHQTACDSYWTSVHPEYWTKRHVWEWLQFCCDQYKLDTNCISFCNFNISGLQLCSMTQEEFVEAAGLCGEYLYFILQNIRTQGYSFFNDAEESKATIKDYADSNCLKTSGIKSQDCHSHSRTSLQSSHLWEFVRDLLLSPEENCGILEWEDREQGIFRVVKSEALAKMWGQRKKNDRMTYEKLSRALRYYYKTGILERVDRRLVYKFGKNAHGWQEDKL
# Outline: as §1
# ETV3 = target: T4, ETV3 (Homo sapiens, UniProt P41162-2 1-143); conditions: protein: recombinant; tags: N-terminal GST; dsDNA, one strand shown
# T4 sequence: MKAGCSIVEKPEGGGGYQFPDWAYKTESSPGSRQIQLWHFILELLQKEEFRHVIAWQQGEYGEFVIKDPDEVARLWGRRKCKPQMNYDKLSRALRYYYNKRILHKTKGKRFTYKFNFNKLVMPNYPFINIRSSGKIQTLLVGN
# Outline: as §1
# ETV6 = ETV6 (Homo sapiens, UniProt P41212 1-452); conditions: protein: recombinant; tags: N-terminal GST; dsDNA, one strand shown
# Outline: as §1
# SPIC = target: T5, SPIC (Homo sapiens, UniProt Q8N5J4 1-248); conditions: protein: recombinant; tags: N-terminal GST; dsDNA, one strand shown
# T5 sequence: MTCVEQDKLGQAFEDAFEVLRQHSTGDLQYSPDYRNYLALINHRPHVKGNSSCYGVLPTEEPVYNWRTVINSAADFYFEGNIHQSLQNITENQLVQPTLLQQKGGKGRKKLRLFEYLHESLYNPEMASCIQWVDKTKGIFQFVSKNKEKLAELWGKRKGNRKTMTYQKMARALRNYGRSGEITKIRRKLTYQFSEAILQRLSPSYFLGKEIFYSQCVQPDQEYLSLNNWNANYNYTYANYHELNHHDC
# Outline: as §1
# SPIB = SPIB (Homo sapiens, UniProt Q01892 1-262); conditions: protein: recombinant; tags: N-terminal GST; dsDNA, one strand shown
# Outline: as §1
# CRX = CRX (Homo sapiens, UniProt O43186 1-299); conditions: protein: recombinant; tags: N-terminal GST; dsDNA, one strand shown
# Outline: as §1
# HSF1, sequence (Q00613 whole entry): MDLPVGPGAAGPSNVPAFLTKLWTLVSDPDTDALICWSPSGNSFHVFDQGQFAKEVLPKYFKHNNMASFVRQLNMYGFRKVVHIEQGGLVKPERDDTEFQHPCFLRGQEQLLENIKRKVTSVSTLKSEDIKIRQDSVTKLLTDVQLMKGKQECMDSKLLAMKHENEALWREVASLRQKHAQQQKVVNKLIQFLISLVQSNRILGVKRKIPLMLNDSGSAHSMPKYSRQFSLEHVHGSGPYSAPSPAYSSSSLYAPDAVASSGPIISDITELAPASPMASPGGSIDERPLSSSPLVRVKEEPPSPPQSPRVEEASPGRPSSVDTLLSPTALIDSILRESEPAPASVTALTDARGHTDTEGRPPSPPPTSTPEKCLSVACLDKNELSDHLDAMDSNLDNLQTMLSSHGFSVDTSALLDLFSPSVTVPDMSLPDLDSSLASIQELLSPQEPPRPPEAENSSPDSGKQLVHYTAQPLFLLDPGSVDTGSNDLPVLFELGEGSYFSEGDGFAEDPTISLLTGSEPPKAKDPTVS
# CRX, sequence (O43186 whole entry): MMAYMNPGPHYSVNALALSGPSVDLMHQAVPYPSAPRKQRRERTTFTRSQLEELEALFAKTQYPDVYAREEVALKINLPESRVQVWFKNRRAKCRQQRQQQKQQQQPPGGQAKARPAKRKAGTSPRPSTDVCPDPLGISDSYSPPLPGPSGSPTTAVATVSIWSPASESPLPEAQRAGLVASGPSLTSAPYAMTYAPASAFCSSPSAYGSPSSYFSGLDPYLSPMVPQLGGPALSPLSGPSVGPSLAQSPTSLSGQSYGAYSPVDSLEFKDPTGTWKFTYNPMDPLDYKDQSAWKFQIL
# SPIB, sequence (Q01892 whole entry): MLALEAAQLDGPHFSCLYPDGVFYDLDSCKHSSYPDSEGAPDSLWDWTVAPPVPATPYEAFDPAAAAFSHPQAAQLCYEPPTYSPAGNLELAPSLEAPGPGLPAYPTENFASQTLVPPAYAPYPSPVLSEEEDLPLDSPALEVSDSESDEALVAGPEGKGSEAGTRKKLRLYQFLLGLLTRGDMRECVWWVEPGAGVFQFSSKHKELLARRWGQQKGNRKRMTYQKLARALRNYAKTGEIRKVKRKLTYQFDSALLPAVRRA
# ETV6, sequence (P41212 whole entry): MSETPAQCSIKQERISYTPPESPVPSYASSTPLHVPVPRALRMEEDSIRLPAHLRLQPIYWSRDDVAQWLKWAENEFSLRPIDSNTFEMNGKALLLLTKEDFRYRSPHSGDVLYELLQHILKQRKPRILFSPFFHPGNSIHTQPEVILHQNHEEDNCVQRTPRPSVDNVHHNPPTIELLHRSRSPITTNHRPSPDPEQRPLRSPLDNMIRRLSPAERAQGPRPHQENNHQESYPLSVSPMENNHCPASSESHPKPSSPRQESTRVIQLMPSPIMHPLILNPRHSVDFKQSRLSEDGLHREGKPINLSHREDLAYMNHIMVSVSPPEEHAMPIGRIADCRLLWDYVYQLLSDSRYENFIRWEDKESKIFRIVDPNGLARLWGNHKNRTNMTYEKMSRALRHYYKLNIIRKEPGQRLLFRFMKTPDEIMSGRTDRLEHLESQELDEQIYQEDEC
sequence,measurement,setting,value
GGAAAG,binding signal,ELK3,"1 fold enrichment (6-mer frequency, TF over GST control)"
same,binding signal,HSF1,"1.29 fold enrichment (6-mer frequency, TF over GST control)"
same,binding signal,ETV7,"1.06 fold enrichment (6-mer frequency, TF over GST control)"
same,binding signal,ELF5,"1.12 fold enrichment (6-mer frequency, TF over GST control)"
same,binding signal,ETV3,"1 fold enrichment (6-mer frequency, TF over GST control)"
same,binding signal,ETV6,"1.06 fold enrichment (6-mer frequency, TF over GST control)"
GATAGT,binding signal,SPIC,"1.01 fold enrichment (6-mer frequency, TF over GST control)"
GAATCA,binding signal,SPIB,"1.03 fold enrichment (6-mer frequency, TF over GST control)"
same,binding signal,HSF1,"1.06 fold enrichment (6-mer frequency, TF over GST control)"
same,binding signal,CRX,"1.04 fold enrichment (6-mer frequency, TF over GST control)"
GGCACC,binding signal,SPIC,"1.03 fold enrichment (6-mer frequency, TF over GST control)"
GGTCCA,binding signal,SPIC,"1.02 fold enrichment (6-mer frequency, TF over GST control)"
GAAGAT,binding signal,HSF1,"1.24 fold enrichment (6-mer frequency, TF over GST control)"
same,binding signal,CRX,"1.12 fold enrichment (6-mer frequency, TF over GST control)"
same,binding signal,ETV7,"1 fold enrichment (6-mer frequency, TF over GST control)"
GTGCTG,binding signal,SPIC,"1.05 fold enrichment (6-mer frequency, TF over GST control)"
